Experimental data as given in PubChem BioAssay AID652067 (The Scripps Research Institute Molecular Screening Center, 2013).
The whole screen tested about 370,000 compounds, of which about 5,400 (1.5%) were called active.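 Rule for the calls: active = activation above the mean of all tested compounds plus 3 SD (cut at about 5.5% in these data); inactive = the rest.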 For the sample, actives were picked, then their nearest neighbours and some compounds at random.

Test system: DAF-12 nuclear receptor (Haemonchus contortus)
Assay: hcDAF-12 driven luciferase reporter activation – cell-based, luminescence, HEK293, lit1-tk-luc reporter, primary screen (AID 652067);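 note: 100% = response to 3 µM Δ7-dafachronic acid high control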
Details: HEK293 hcDAF-12 lit1-tk-luc reporter, at 6.8 µM, hits give high values, 0% DMSO, 100% Δ7-dafachronic acid

| Structure (SMILES) | activation |
| --- | --- |
| O=C(O)CSCc1nc2ccccc2s1 | 5.6% (active) |
| O=C(NC1CCCC1)C1CSCCS(=O)(=O)N1Cc1ccccc1 (stereo not drawn) | -0.49% (inactive) |
| CCn1c(=O)n2n(c1=O)[C@@]1(C=C3CCCC[C@H]32)N=C(NC(=O)c2ccccc2)N(Cc2ccccc2)[C@H]1Cc1ccccc1 | -1.71% (inactive) |
| O=C1CC[C@@H](COc2ccc3[nH]cc(-c4ccccc4)c3c2-c2ccccc2)N1 | -1.8% (inactive) |
| Cc1ccccc1Nc1nc(N)nc(CSc2nnc3ccccn23)n1 | 0.54% (inactive) |
| O=c1[nH]c(CCl)nc2cc(-c3ccc(Cl)cc3)sc12 | 7.46% (active) |
| CC(=O)C1=C(C)N(Cc2ccc(Cl)cc2)C(=S)NC1c1ccc(F)cc1 (stereo not drawn) | 0.56% (inactive) |
| CC[C@H](NC(=O)[C@H](Cc1ccccc1)NC(=O)[C@H]1O[C@@H](n2cnc3c(=O)[nH]c(N)nc32)[C@H](O)[C@@H]1O)c1ccccc1 | -0.3% (inactive) |
| Oc1c(Cl)cc(Cl)cc1/C=N/c1ncn[nH]1 | -0.22% (inactive) |
| Cn1c(SCC(=O)N/N=C/c2ccc(O)c(O)c2)nc2ccccc21 | 0.79% (inactive) |
| O=C(CC1SCCNC1=O)Nc1ccc(Cl)cc1 (stereo not drawn) | 1.04% (inactive) |
| CCc1ccc2oc(-c3ccc(N)cc3)nc2c1 | 11.8% (active) |
| Cc1csc(SCC(=O)Nc2sccc2C#N)n1 | 6.55% (active) |
| Cc1ccccc1Nc1nnc(SCC(=O)c2cc3ccccc3o2)s1 | 7.93% (active) |
| Cc1ccc(SCCSc2ncccn2)cc1 | 7.62% (active) |
| O=[N+]([O-])c1cc([N+](=O)[O-])c2cccnc2c1O | 3.46% (inactive) |
| CCC(=O)c1c(CC)c2n3c1=CC[C@H]3CC(Br)C=2 (stereo partly drawn) | -2.16% (inactive) |
| NS(=O)(=O)c1ccccc1NC(=O)c1c(O)c2ccccc2[nH]c1=O | 15.2% (active) |
| O=S1(=O)c2ccc(Br)cc2OC[C@@H](Cc2ccccc2)N1Cc1cn(Cc2ccco2)nn1 | -3.82% (inactive) |
| CC(C)Oc1c(Br)cc(Br)cc1/C=N/NC(N)=S | -4.22% (inactive) |

| Structure (SMILES) | activation |
| --- | --- |
| Cc1cc(C)n2ncc(C(=O)Nc3ccc4c(c3)OCCO4)c2n1 | -0.67% (inactive) |
| COc1cccc(C2c3[nH]c4ccccc4c3CCN2Cc2cccc(C)n2)c1 (stereo not drawn) | 3.77% (inactive) |
| CN(Cc1ccccc1)C(=O)COC(=O)/C=C/c1ccc2c(c1)OCO2 | -1.03% (inactive) |
| COc1cccc(NC(=O)COC(=O)c2ccc3ccccc3n2)c1 | 4.16% (inactive) |
| CCOc1ccc(-n2c(SCC(=O)Nc3cc(C)c(NC(=O)c4ccccc4)cc3OC)nnc2-c2cccc(Cl)c2)cc1 | -2.73% (inactive) |
| CCC(=O)OCCCN1C(=O)CCC12CCC(c1ccccc1)CC2 (stereo not drawn) | -1.9% (inactive) |
| Fc1ccc(-c2ccc(CNCc3ccccn3)o2)cc1Cl | 0.05% (inactive) |
| Cc1c(Br)c([N+](=O)[O-])nn1CC(=O)N1CCN(Cc2ccccc2)CC1 | -0.25% (inactive) |
| COc1ccc(-c2cc(C(=O)NC(C(=O)O)C(C)C)c(C)o2)cc1OC (stereo not drawn) | 1.96% (inactive) |
| CN(C(N)=NC(=O)/C=C/c1ccccc1)C(C#Cc1ccccc1)Cc1ccccc1 (stereo not drawn) | -0.54% (inactive) |
| COc1ccccc1C(=O)N1O[C@]23C=C[C@]14C[C@@H](O)CC[C@]4(C)C2CC[C@]1(C)[C@@H]([C@H](C)/C=C/[C@H](C)C(C)C)CC[C@H]13 (stereo partly drawn) | 0.11% (inactive) |
| O=S1(=O)c2c(cccc2N2CCCCC2)O[C@H](COCc2ccccc2)CN1C1CC1 | -2.09% (inactive) |
| O=C(Nc1ccc2ccccc2c1)Nc1ccc2snnc2c1 | -0.5% (inactive) |
| CN1C(=O)/C(=C\c2cc(Br)cs2)c2ccccc21 | 6.07% (active) |
| O=C(c1ccncc1)N1CC[C@H]2[C@H](CCCN2Cc2ccc(F)cc2)C1 | -1.38% (inactive) |
| CCOC(=O)[C@]12CCCCC/C=C\1N(Cc1ccc(OC)cc1)C(=O)[C@H]2CC(=O)NCc1ccc(C)o1 | -1.63% (inactive) |
| Cc1nc2ccccc2n1CC(O)c1ccccc1 (stereo not drawn) | 1.55% (inactive) |
| O=S1(=O)c2c(cccc2N2CCCC2)O[C@H](COCc2ccccc2)CN1C1CC1 | -1.28% (inactive) |
| CCN(CC)c1nc(-c2ccccc2)cc(C(F)(F)F)c1C#N | -1.43% (inactive) |
| C[C@@H]1COc2cccc(N3CCCC3)c2S(=O)(=O)N1C | -0.39% (inactive) |

| Structure (SMILES) | activation |
| --- | --- |
| O=C(N[C@H](C(=O)N1CCC[C@H]1C(=O)NCCc1ccccc1Cl)c1ccccc1)c1ccccc1 | -0.38% (inactive) |
| CCOC(=O)Cn1c2c(n(-c3ccc(F)cc3)c1=O)C=C(c1ccccc1)[C@@H](C)C(C(=O)N(C)C1CCCCC1)=C2 | -0.1% (inactive) |
| COc1ccc2oc(N)c(C=O)c(=O)c2c1 | -0.56% (inactive) |
| CCCCCN1CCCCC(NC(=O)C(C)CCC)C1=O (stereo not drawn) | 0.16% (inactive) |
| S=C1NC(c2ccccc2)=NCN1c1ccc(Br)cc1 | -0.59% (inactive) |
| Cn1c(SCC(=O)c2cccs2)nnc1-c1ccco1 | 0.02% (inactive) |
| Cn1c(NC(=O)c2ccccc2)nc2ccccc21 | 14.3% (active) |
| S=c1[nH]c2ccccc2c2ccccc12 | 0.24% (inactive) |
| Cc1cc(C(=O)NN=C/C=C/c2ccco2)n[nH]1 | -0.38% (inactive) |
| CC1CC(C)CN(CCCNC(=O)Cn2ncc3c([nH]c4ccccc43)c2=O)C1 (stereo not drawn) | 6.07% (active) |
| O=C(N/N=C/c1ccc(OC(=O)c2ccccc2Cl)cc1)c1ccc(O)cc1 | 5.89% (active) |
| CC1=C(C)CC(C(=O)NC(C)CCc2ccccc2)C(C(=O)O)C1 (stereo not drawn) | -2.02% (inactive) |
| Cc1cccc(N2CCN(C(=O)c3cccc(S(=O)(=O)N4CCc5ccccc5C4)c3)CC2C)c1 (stereo not drawn) | -2.28% (inactive) |
| CCC(c1ccc(NC(=O)OC(C)(C)C)cc1)c1cc(OC)cc(OC)c1 (stereo not drawn) | -1.61% (inactive) |
| O=C(CSc1nnc(Cc2ccccc2)n1-c1ccccc1)N1CCOCC1 | -0.92% (inactive) |
| O=C(CSc1nnc(COc2ccccc2)n1-c1ccc(Cl)cc1)Nc1ccc2c(c1)OCO2 | -0.19% (inactive) |
| Cc1ccnc(NC(=O)Cn2ccc([N+](=O)[O-])n2)c1 | 0.29% (inactive) |
| O=C(c1cnn(-c2ccc(Cl)cc2)c1)c1ccccc1O | 6.75% (active) |
